Over roughly 18,000 sequences, “log2 normalized intensity” has its median near 0.39; the highest 2% begin near 6.6. Many of the other results were omitted from the sample, so the highest values are more common in it than they were.

The assay deals with T1, HNF4alpha2 (COS-7 nuclear extract) (Homo sapiens, UniProt P41235 1-474).
T1 sequence: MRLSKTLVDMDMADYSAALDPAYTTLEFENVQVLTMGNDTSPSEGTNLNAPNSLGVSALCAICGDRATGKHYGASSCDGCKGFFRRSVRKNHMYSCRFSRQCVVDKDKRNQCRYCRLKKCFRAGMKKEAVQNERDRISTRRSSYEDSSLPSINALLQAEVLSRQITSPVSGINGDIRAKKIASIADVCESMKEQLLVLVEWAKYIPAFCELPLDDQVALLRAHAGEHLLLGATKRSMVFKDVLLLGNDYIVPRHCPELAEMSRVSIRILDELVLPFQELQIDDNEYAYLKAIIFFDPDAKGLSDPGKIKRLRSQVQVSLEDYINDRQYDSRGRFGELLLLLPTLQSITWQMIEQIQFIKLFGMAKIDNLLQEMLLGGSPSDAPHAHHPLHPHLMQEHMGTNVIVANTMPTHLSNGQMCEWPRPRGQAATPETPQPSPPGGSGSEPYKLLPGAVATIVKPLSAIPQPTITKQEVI
Nature of the assay: protein-binding microarray; COS-7 nuclear extract on double-stranded Agilent 4x180k PBM; binding buffer, salt, pH and temperature not given in the material; high values mean tight binding. The following applies: chain copies: 2; label: 3' end of strand 1 on the slide; dsDNA, one strand shown. A digest of the protocol: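 Binding signal is the background-corrected, normalized gProcessedSignal calculated by Agilent software. It was measured by applying nuclear extracts of COS-7 cells transiently transfected with a human HNF4α isoform expression vector to a custom Agilent SurePrint G3 4x180k array of ~44,000 double-stranded ~60-nt test sequences in quadruplicate, then imaging bound HNF4α on an Agilent G2565CA scanner at 2-µm resolution.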
With “GACTGACCTTTGATCATTTGAGGGTGACACGCCTAGGGAGATTAGAGTATCGGTCGA”, the binding signal is 5.65 log2 normalized intensity.

For “CTGAACTTTAAACTGGTGTGTCTTGCCTTTGCCTAGGGAGATTAGAGTATCGGTCGA”, the binding signal amounted to 2.06 log2 normalized intensity.

“AGCTGTGTGCTCCTGTAGAATGACCCCCTGGCCTAGGGAGATTAGAGTATCGGTCGA”: the binding signal amounted to 5.17 log2 normalized intensity.

As to “GCTATCTTATCTTTGACCTTACCAGCCCACGCCTAGGGAGATTAGAGTATCGGTCGA”, the binding signal came out at 2.3 log2 normalized intensity.

Consider “AGAAGCTTGGTATGTCTGATGAATAGAAAGGCCTAGGGAGATTAGAGTATCGGTCGA”, for which the binding signal is 0.62 log2 normalized intensity.

Take “GGTGGGCTGCTCCCAGTGCCCTTTGAACTCGCCTAGGGAGATTAGAGTATCGGTCGA”: the binding signal was determined as 8.32 log2 normalized intensity.

On to “TTAACAAGCATTTTGTTCCCATTGATCATTGCCTAGGGAGATTAGAGTATCGGTCGA”, for which the binding signal is 1.23 log2 normalized intensity.

Take “GAATAATCCCCTCCTGGACTTTGGTCTCATGCCTAGGGAGATTAGAGTATCGGTCGA”: the binding signal came to 7.15 log2 normalized intensity.

With “CTATTGCAGTAACGGCAGGGTTGTGCAGGAGCCTAGGGAGATTAGAGTATCGGTCGA”, the binding signal was 0.453 log2 normalized intensity.

“AAACTCTGAAGGCAAATTCTTAGAATTGCAGCCTAGGGAGATTAGAGTATCGGTCGA”: the binding signal is -0.775 log2 normalized intensity.

For the sequence “AGGTCAGGGAGTAGGTTTGATTTGTGAAAGGCCTAGGGAGATTAGAGTATCGGTCGA”, the binding signal is 0.942 log2 normalized intensity.

In the case of “CTAGTGTACAGGTGACCTTTGGAATGAACCGCCTAGGGAGATTAGAGTATCGGTCGA”, the binding signal was determined as 7.14 log2 normalized intensity.

“CATAGCAAGAGTGACCTTTGCTCCAGTTCCGCCTAGGGAGATTAGAGTATCGGTCGA”: the binding signal came out at 7.45 log2 normalized intensity.

With “CTCGGCATCATGCCCTTTGGCCCCCAGAGCGCCTAGGGAGATTAGAGTATCGGTCGA”, the binding signal worked out at 6.14 log2 normalized intensity.

In the case of “CTTGACGCTAACTTCCAGATCAAAGGACATGCCTAGGGAGATTAGAGTATCGGTCGA”, the binding signal is 0.608 log2 normalized intensity.

On to “CTTTGACCCTGTTTTGTAAACTCCCTTTGAGCCTAGGGAGATTAGAGTATCGGTCGA”, for which the binding signal was found to be 1.78 log2 normalized intensity.

Regarding “GAGTGGACTTTGGCTTATGCAAATGTTATGGCCTAGGGAGATTAGAGTATCGGTCGA”, the binding signal worked out at 4.25 log2 normalized intensity.

With “TTCTTCTGGTTCTGCAAGGCAACTGACCTTGCCTAGGGAGATTAGAGTATCGGTCGA”, the binding signal turned out to be 3.64 log2 normalized intensity.

“ACTGAATGTGACCTTTTGGACCACAGAGTGGCCTAGGGAGATTAGAGTATCGGTCGA”: the binding signal was 5.39 log2 normalized intensity.

Take “GATGATCATGGCTCACTGCACCTTGACCTCGCCTAGGGAGATTAGAGTATCGGTCGA”: the binding signal worked out at 7.34 log2 normalized intensity.

Turning to “CCTTTCCCCGCCCCGCGTCCGTGCACCCTTGCCTAGGGAGATTAGAGTATCGGTCGA”, the binding signal is 4.42 log2 normalized intensity.

For the sequence “AATGTTTGTAGGGACTTTGACCCCTAAAACGCCTAGGGAGATTAGAGTATCGGTCGA”, the binding signal stood at 8.73 log2 normalized intensity.

With “ACCTTTGCCCTTGACTTTTTGTGGGGGCAGGCCTAGGGAGATTAGAGTATCGGTCGA”, the binding signal amounted to 2.38 log2 normalized intensity.

In the case of “CGACCCCTCGAGGCAACCTTTGACCTGGTAGCCTAGGGAGATTAGAGTATCGGTCGA”, the binding signal was 7.48 log2 normalized intensity.

Turning to “CCAGATGATCTTTACCCTGGAATGCTGTTAGCCTAGGGAGATTAGAGTATCGGTCGA”, the binding signal is 1.33 log2 normalized intensity.

For “AGTGGACTTTGACCTTGTTTTCAATGACTAGCCTAGGGAGATTAGAGTATCGGTCGA”, the binding signal came out at 7.31 log2 normalized intensity.

Consider “CTTTGTTTACTTAACCTTTGATCATATGCAGCCTAGGGAGATTAGAGTATCGGTCGA”, for which the binding signal is 5.18 log2 normalized intensity.

Take “ACCAACCTGTCCAAAGGTCATCTGTCACTCGCCTAGGGAGATTAGAGTATCGGTCGA”: the binding signal is 5.7 log2 normalized intensity.

Regarding “AAGGAGCTTGGGAAGACAGATGTGATATTCGCCTAGGGAGATTAGAGTATCGGTCGA”, the binding signal came out at -0.781 log2 normalized intensity.

With “TGGACTTTGATCCTGATGACTGCAGAGCTTGCCTAGGGAGATTAGAGTATCGGTCGA”, the binding signal came to 5.26 log2 normalized intensity.

In the case of “ATGCCGGCGTGACCCCCACTGCCTGCCTGCGCCTAGGGAGATTAGAGTATCGGTCGA”, the binding signal was 3.81 log2 normalized intensity.

Turning to “TCTGAAGATAAATGCCTTAGCTGTGACCATGCCTAGGGAGATTAGAGTATCGGTCGA”, the binding signal is 0.619 log2 normalized intensity.

As to “TATGCTCTCTCTCCACCTGGAGGGACTTTGGCCTAGGGAGATTAGAGTATCGGTCGA”, the binding signal turned out to be 2.59 log2 normalized intensity.

As for “TTGGGTCACAATCACAAATGCCTTCAGGGGGCCTAGGGAGATTAGAGTATCGGTCGA”, the binding signal is 0.838 log2 normalized intensity.

For the sequence “TGAGACTTTGGACTTTTGAACTAAGGCTGGGCCTAGGGAGATTAGAGTATCGGTCGA”, the binding signal was 4.72 log2 normalized intensity.

As for “AAGGGCAGCAGTAACCCCCCAGGAGCGAGTGCCTAGGGAGATTAGAGTATCGGTCGA”, the binding signal was found to be 3.54 log2 normalized intensity.

For the sequence “GCTGACCTTTGGTCTAAACCTACTTAGATCGCCTAGGGAGATTAGAGTATCGGTCGA”, the binding signal amounted to 4.25 log2 normalized intensity.

Turning to “CTTTGACACAGGCGACCTTCGCTCGGCTCGGCCTAGGGAGATTAGAGTATCGGTCGA”, the binding signal is 3.46 log2 normalized intensity.

As for “GGGTGGTGGTTACCGGCAGAGGCTGCAGAGGCCTAGGGAGATTAGAGTATCGGTCGA”, the binding signal was 0.249 log2 normalized intensity.

Consider “TTTGCAACCTTTGATAACCTACAACCTTCTGCCTAGGGAGATTAGAGTATCGGTCGA”, for which the binding signal was 0.304 log2 normalized intensity.

Consider “TCTGCAGCAGATGGCCAGCCTTTGGACTTTGCCTAGGGAGATTAGAGTATCGGTCGA”, for which the binding signal came to 7.15 log2 normalized intensity.

Regarding “GCCAGCCAGGGCCACCCATCAGTGGACTTTGCCTAGGGAGATTAGAGTATCGGTCGA”, the binding signal was found to be 6.63 log2 normalized intensity.

For “CCAGGCTGATTTAGCTATTTGACCTTCGGCGCCTAGGGAGATTAGAGTATCGGTCGA”, the binding signal was 4.92 log2 normalized intensity.
